Active and inactive are the calls of the source. The calls were made as follows: active = hit-call score of the fitted dose curve at least 0.9, where 1 is the maximum; inactive = score below 0.9.
Experiments:
[1] = read-out: Interleukin-1 alpha (IL1a), IL1A (gene 3552); test: BSK_KF3CT_IL1a: BioMAP Diversity Plus: KF3CT Assay for Interleukin-1 alpha (IL1a) Biomarker Activity (AID 2283070); conditions: primary human keratinocytes with fibroblasts; actives raise or lower the signal
In short: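 Human keratinocyte plus foreskin fibroblast primary co-culture, sampled 24 h after chemical dosing. IL-1a measured by ELISA; responses fitted bidirectionally against DMSO baseline (negative control), so gain or loss of signal both count.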

[2] = read-out: TIMP metallopeptidase inhibitor 2 (TIMP2), TIMP2 (gene 7077); test: BSK_KF3CT_TIMP2: BioMAP Diversity Plus: KF3CT Assay for TIMP metallopeptidase inhibitor 2 (TIMP2) Biomarker Activity (AID 2283071); conditions: primary human keratinocytes with fibroblasts; actives raise or lower the signal
In short: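 Co-culture of human primary keratinocytes and foreskin fibroblasts, measured 24 h after chemical dosing. TIMP-2 quantified by ELISA and fitted in both directions relative to DMSO. Cytotoxicity checked in parallel cultures by SRB total-protein staining.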

[3] = read-out: Transforming growth factor beta 1 (TGFb1), TGFB1 (gene 7040); test: BSK_KF3CT_TGFb1: BioMAP Diversity Plus: KF3CT Assay for Transforming growth factor beta 1 (TGFb1) Biomarker Activity (AID 2283072); conditions: primary human keratinocytes with fibroblasts; actives raise or lower the signal
In short: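 Human keratinocyte/foreskin fibroblast co-culture; TGF-b1 measured by ELISA 24 h after dosing, fitted bidirectionally versus DMSO. Cytotoxicity checked in parallel cultures by total protein (SRB staining, 560 nm).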

[4] = read-out: C-C motif chemokine 2 (Homo sapiens) (UniProt P13500); test: BSK_KF3CT_MCP1: BioMAP Diversity Plus: KF3CT Assay for Monocyte Chemoattractant Protein 1 (MCP1/CCL2) Biomarker Activity (AID 2283073); conditions: primary human keratinocytes with fibroblasts; actives raise or lower the signal
In short: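 ELISA readout of MCP-1 after 24 h chemical dosing of a human skin primary co-culture of keratinocytes and foreskin fibroblasts. Activity was fitted in both directions against DMSO.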

[5] = read-out: Matrix Metallopeptidase 9 (MMP9), MMP9 (gene 4318); test: BSK_KF3CT_MMP9: BioMAP Diversity Plus: KF3CT Assay for Matrix Metallopeptidase 9 (MMP9) Biomarker Activity (AID 2283074); conditions: primary human keratinocytes with fibroblasts; actives raise or lower the signal
In short: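 Keratinocyte plus foreskin fibroblast human primary skin co-culture was dosed with chemical and MMP-9 was quantified by ELISA 24 h later. Bidirectional curve fitting used DMSO as negative control and activity baseline.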

[6] = read-out: urokinase plasminogen activator (uPA), PLAU (gene 5328); test: BSK_KF3CT_uPA: BioMAP Diversity Plus: KF3CT Assay for urokinase plasminogen activator (uPA) Biomarker Activity (AID 2283075); conditions: primary human keratinocytes with fibroblasts; actives raise or lower the signal
In short: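 Human keratinocyte plus foreskin fibroblast primary co-culture exposed to chemical for 24 h. uPA levels were quantified by ELISA, and activity was fitted bidirectionally against a DMSO negative-control baseline.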

[7] = read-out: CD40, CD40 (gene 958); test: BSK_LPS_CD40: BioMAP Diversity Plus: LPS Assay for CD40 Biomarker Activity (AID 2283076); conditions: primary human HUVEC with PBMC; actives raise or lower the signal
In short: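 Cells were dosed, incubated 24 h, then assayed for CD40 by ELISA. Gain or loss of signal was analysed relative to DMSO controls. The culture paired human umbilical vein endothelium with peripheral blood mononuclear cells.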

[8] = read-out: E-selectin (Homo sapiens) (UniProt P16581); test: BSK_LPS_Eselectin: BioMAP Diversity Plus: LPS Assay for Eselectin Biomarker Activity (AID 2283077); conditions: primary human HUVEC with PBMC; actives raise or lower the signal
In short: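 Primary human vascular co-culture (endothelium plus PBMC) was dosed with chemical, then E-selectin quantified by ELISA at 24 h. Endpoint values derive from bidirectional curve fitting relative to DMSO.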

[9] = read-out: Interleukin-8 (IL8), CXCL8 (gene 3576); test: BSK_LPS_IL8: BioMAP Diversity Plus: LPS Assay for Interleukin-8 (IL8) Biomarker Activity (AID 2283078); conditions: primary human HUVEC with PBMC; actives raise or lower the signal
In short: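 Readout is IL-8 by ELISA, taken 24 h after compounds were added to LPS-stimulated endothelial/PBMC co-cultures. Both increases and decreases relative to DMSO control were scored through bidirectional fitting.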

[10] = BSK_LPS_SRB: Viability Assessment in the BioMAP Diversity Plus: LPS Assay (AID 2283079); conditions: primary human HUVEC with PBMC;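 also: total protein by sulforhodamine B absorbance as a cytotoxicity measure; measured one day after compound addition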
In short: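 Readout is SRB absorbance at 560 nm (0.1% stain, TCA-fixed parallel cultures) as a total-protein cytotoxicity measure. Cells: primary human umbilical vein endothelium plus peripheral blood mononuclear cells, 24 h after chemical exposure; DMSO served as baseline.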

[11] = read-out: Monocyte Chemoattractant Protein-1 (MCP1), CCL2 (gene 6347); test: BSK_LPS_MCP1: BioMAP Diversity Plus: LPS Assay for Monocyte Chemoattractant Protein-1 (MCP1) Biomarker Activity (AID 2283081); conditions: primary human HUVEC with PBMC; actives raise or lower the signal
In short: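 Human endothelial–PBMC co-cultures were dosed with chemical, then LPS-driven MCP-1 levels were quantified by ELISA at 24 h. Activity in either direction was fitted versus DMSO negative control.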

[12] = BSK_LPS_PGE2: BioMAP Diversity Plus: LPS Assay for Prostaglandin E2 (PGE2) Biomarker Activity (AID 2283082); conditions: primary human HUVEC with PBMC; actives raise or lower the signal
In short: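 HUVEC plus human PBMC co-culture stimulated with LPS; secreted PGE2 quantified by ELISA 24 h after chemical dosing. Activity fitted bidirectionally against DMSO baseline; parallel SRB staining (0.1% SRB after 10% TCA fixation, 560 nm) flags overt cytotoxicity.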

[13] = read-out: Macrophage colony-stimulating factor (MCSF), CSF1 (gene 1435); test: BSK_LPS_MCSF: BioMAP Diversity Plus: LPS Assay for Macrophage colony-stimulating factor (MCSF) Biomarker Activity (AID 2283083); conditions: primary human HUVEC with PBMC; actives raise or lower the signal
In short: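 ELISA readout of M-CSF after 24 h compound exposure in a human endothelial/PBMC co-culture. Activity, in either direction, is fitted relative to DMSO vehicle.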

[14] = read-out: Tissue Factor, F3 (gene 2152); test: BSK_LPS_TissueFactor: BioMAP Diversity Plus: LPS Assay for Tissue Factor Biomarker Activity (AID 2283084); conditions: primary human HUVEC with PBMC; actives raise or lower the signal
In short: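 ELISA signal for cell-surface Tissue Factor (CD142) was read 24 h after compound dosing of an LPS-stimulated human endothelial–PBMC primary co-culture. Gain or loss of signal was scored relative to DMSO.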

[15] = read-out: Tumor necrosis factor (Homo sapiens) (UniProt P01375); test: BSK_LPS_TNFa: BioMAP Diversity Plus: LPS Assay for Tumour Necrosis Factor alpha (TNFa) Biomarker Activity (AID 2283085); conditions: primary human HUVEC with PBMC; actives raise or lower the signal;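 as to AC50: TNFa protein level quantified by ELISA in the co-culture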
In short: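 Human umbilical vein endothelial cells co-cultured with PBMC and stimulated with LPS. TNFa was measured by ELISA 24 h after chemical dosing, fitted bidirectionally relative to DMSO.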

[16] = read-out: Vascular cell adhesion molecule 1 (VCAM1), VCAM1 (gene 7412); test: BSK_LPS_VCAM1: BioMAP Diversity Plus: LPS Assay for Vascular cell adhesion molecule 1 (VCAM1) Biomarker Activity (AID 2283086); conditions: primary human HUVEC with PBMC; actives raise or lower the signal
In short: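 Human umbilical vein endothelial cells co-cultured with PBMC and stimulated with LPS; VCAM-1 measured by ELISA 24 h after dosing. Bidirectional curve fitting against DMSO baseline; cytotoxicity tracked in parallel by SRB total-protein staining.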

[17] = read-out: CD38, CD38 (gene 952); test: BSK_SAg_CD38: BioMAP Diversity Plus: SAg Assay for CD38 Biomarker Activity (AID 2283087); conditions: primary human HUVEC with PBMC; actives raise or lower the signal
In short: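 Human HUVEC plus PBMC co-culture stimulated with superantigen; CD38 measured by ELISA 24 h after chemical dosing. Fluorescence read-out, bidirectional fit against DMSO; cytotoxicity tracked in parallel by SRB and Alamar Blue.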

[18] = read-out: CD40, CD40 (gene 958); test: BSK_SAg_CD40: BioMAP Diversity Plus: SAg Assay for CD40 Biomarker Activity (AID 2283088); conditions: primary human HUVEC with PBMC; actives raise or lower the signal
In short: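 Compounds were dosed onto a human primary endothelial–PBMC co-culture, and after 24 h CD40 was quantified by ELISA using a fluorescence signal. Activity in either direction was fitted relative to DMSO.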

[19] = read-out: CD69, CD69 (gene 969); test: BSK_SAg_CD69: BioMAP Diversity Plus: SAg Assay for CD69 Biomarker Activity (AID 2283089); conditions: primary human HUVEC with PBMC; actives raise or lower the signal
In short: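 Primary human vascular co-culture (umbilical vein endothelium with peripheral blood mononuclear cells) exposed to test chemical for 24 h. CD69 levels quantified by fluorescence ELISA; DMSO served as negative control for bidirectional fitting.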

[20] = read-out: Interleukin-1 alpha (IL1a), IL1A (gene 3552); test: BSK_LPS_IL1a: BioMAP Diversity Plus: LPS Assay for Interleukin-1 alpha (IL1a) Biomarker Activity (AID 2283080); conditions: primary human HUVEC with PBMC; actives raise or lower the signal
In short: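 ELISA read-out of IL-1 alpha from a human primary vascular co-culture (endothelium plus PBMC) under LPS, sampled 24 hours post-dosing. Activity was fitted in both directions relative to DMSO controls.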

Measured: AC50

Chain of E-selectin (Homo sapiens) (P16581 whole entry, looked up): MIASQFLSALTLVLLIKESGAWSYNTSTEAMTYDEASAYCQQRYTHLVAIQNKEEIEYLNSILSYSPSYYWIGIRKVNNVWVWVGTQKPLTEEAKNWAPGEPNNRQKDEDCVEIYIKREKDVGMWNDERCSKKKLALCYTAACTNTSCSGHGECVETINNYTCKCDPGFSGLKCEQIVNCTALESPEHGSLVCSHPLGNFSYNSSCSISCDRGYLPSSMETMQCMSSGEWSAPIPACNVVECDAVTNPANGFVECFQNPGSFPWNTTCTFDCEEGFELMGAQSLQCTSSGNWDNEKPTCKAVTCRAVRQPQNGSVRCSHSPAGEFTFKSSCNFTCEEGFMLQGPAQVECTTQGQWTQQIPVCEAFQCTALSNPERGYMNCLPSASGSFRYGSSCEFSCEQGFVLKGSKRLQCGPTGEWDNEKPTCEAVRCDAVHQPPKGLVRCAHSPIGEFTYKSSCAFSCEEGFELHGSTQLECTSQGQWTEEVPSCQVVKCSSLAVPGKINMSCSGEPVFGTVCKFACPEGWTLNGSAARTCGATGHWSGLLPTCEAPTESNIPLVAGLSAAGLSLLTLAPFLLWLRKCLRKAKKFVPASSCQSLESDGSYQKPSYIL
Chain of Tumor necrosis factor (Homo sapiens) (P01375 whole entry, looked up): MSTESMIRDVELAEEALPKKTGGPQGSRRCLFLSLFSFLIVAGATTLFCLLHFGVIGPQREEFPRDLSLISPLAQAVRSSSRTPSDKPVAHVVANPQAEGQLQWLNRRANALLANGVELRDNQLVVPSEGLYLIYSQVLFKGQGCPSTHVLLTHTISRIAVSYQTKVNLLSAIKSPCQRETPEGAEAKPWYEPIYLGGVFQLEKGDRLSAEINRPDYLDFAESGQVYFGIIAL

COC(=O)c1ccc(I)cc1S(=O)(=O)NC(=O)Nc1nc(C)nc(OC)n1
not listed: [20]
inactive: all other assays above

CCOC(=O)COc1cc(-n2ncc(C(F)(F)F)c(C)c2=O)c(F)cc1Cl
not listed: [20]
inactive: all other assays above

CCCCOCCOCCOCc1cc2c(cc1CCC)OCO2
active: [7] 20 µM | [9] 13.3 µM | [10] 12.1 µM | [15] 25.3 µM
not listed: [20]
inactive: all other assays above

COC(=O)c1ccc(CNS(C)(=O)=O)cc1S(=O)(=O)NC(=O)Nc1nc(OC)cc(OC)n1
not listed: [20]
inactive: all other assays above

CCCCOC(=O)C(C)Oc1ccc(Oc2ccc(C(F)(F)F)cn2)cc1 (stereo not given)
not listed: [2]
inactive: all other assays above

COC(=O)CSc1cc(N=c2sc(=O)n3n2CCCC3)c(F)cc1Cl
active: [15] 9.6 µM
not listed: [3]
inactive: all other assays above

C[C@]12C[C@H](O)[C@H]3[C@@H](CCC4=CC(=O)CC[C@@]43C)[C@@H]1CC[C@@H]2C(=O)CO
inactive: [2]
